Compound activity deposited in PubChem by National Center for Advancing Translational Sciences (NCATS).
The list is not random: actives were taken first. Their share in the collection is about 2.4%.
D2 ag-1 – agonists of human D2 dopamine receptor (beta-arrestin); DiscoveRx PathHunter D2 beta-arrestin, luminescence, 90 min; 100% = 57 uM dopamine signal; P14416; 0.084% of 360,000 active; activation, % (test concentration not listed); AID 624465; in the data active = activation above about 40%; inconclusive = between about 15% and that limit
Target sequence (P14416 whole entry, looked up): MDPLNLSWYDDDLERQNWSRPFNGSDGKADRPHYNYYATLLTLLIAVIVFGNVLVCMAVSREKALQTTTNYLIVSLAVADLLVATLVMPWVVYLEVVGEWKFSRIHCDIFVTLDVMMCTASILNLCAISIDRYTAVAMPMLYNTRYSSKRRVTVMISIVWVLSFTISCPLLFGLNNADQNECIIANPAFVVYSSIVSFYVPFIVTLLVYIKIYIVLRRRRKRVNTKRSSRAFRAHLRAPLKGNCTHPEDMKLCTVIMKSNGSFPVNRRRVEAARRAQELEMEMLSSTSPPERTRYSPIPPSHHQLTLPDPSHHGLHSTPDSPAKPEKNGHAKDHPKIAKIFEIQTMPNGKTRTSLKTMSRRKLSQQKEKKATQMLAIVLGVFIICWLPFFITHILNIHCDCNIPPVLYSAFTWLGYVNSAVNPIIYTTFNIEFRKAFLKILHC
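Agonist mode: compounds alone added to overnight-plated D2 PathHunter cells for 90 min at 37 C, with 57 uM final dopamine (EC100) defining full response. Beta-arrestin recruitment detected by chemiluminescent reagent, read after 1 h at ambient temperature.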
D2 PAM-1 – positive allosteric modulators of human D2 dopamine receptor. P14416. HEK293 T-REx D2, calcium flux, EC20 dopamine potentiation. potentiation, % at 10 µM. 0.34% of 340,000 active;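 active = potentiation over 3 SD above the plate norm, cut at about 30% in these data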; also: 0% is about no effect
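Tetracycline-induced Hek293 Trex D2 cells, force-coupled to calcium, loaded with no-wash calcium dye. Compound added with 180 s kinetic read for agonism, then EC20 dopamine and a further 180 s read for potentiation.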
D2 antag – antagonists of human D2 dopamine receptor. P14416. HEK293 TREx D2 cells, calcium flux, dopamine EC80. inhibition, % at 10 µM. 2% of 340,000 active; in the data active = inhibition above about 30%; inactive = below that, where a call was filed; also: 0% is about no effect
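Inhibition of EC80 dopamine-driven calcium flux, recorded kinetically, defines activity here; cells are a tetracycline-induced HEK293 T-REx line expressing force-coupled D2.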
D2 PAM-2 – positive allosteric modulators of human D2 dopamine receptor; P14416; DiscoveRx D2 beta-arrestin cells, luminescence, 90 min; 100% = 57 uM dopamine signal; potentiation, % (test concentration not listed); 0.23% of 360,000 active; AID 624464; in the data active = potentiation above about 50%; inconclusive = mostly about 30% to 49%
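D2 cells co-treated with compound plus 50 nM dopamine (EC20) for 90 min at 37 deg C to detect potentiation. Beta-arrestin recruitment was read as enzyme-fragment luminescence after 1 h at ambient temperature. Full response was set by 57 uM dopamine.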
D2 ag-2 – agonists of human D2 dopamine receptor. P14416. HEK293 T-REx D2 cells, calcium flux agonist mode. activation, % at 2 µM. 0.53% of 340,000 active;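 active = activation over 3 SD above normal in the single-dose calcium agonist read, cut at about 30% in these data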; also: 0% is about no effect
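HEK293 Trex D2 cells, tetracycline-induced, o/n 30 C 5% CO2; no-wash Ca dye, RT 30–90 min; 10-cycle baseline, 23 nl cpd added, kinetic Ca read 180 s; agonist hits = positive Ca response.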
Starred values were filed as active, the others as inactive; ? = inconclusive; / = not tested or not shown.

SMILES | D2 ag-1 | D2 PAM-1 | D2 antag | D2 PAM-2 | D2 ag-2
CC(C)Oc1ccc(CNC(=O)c2ccc3c(c2)N(C)CCS3)cc1 | -1 | -19 | 47* | -16 | 2
COc1ccc(OC)c(NC(=O)c2cc(-c3ccc(C)cc3O)n[nH]2)c1 | -4 | -1 | 32* | 13 | -1
Nc1ccc(O)cc1C(=O)OCC(=O)c1ccc(C2CCCCC2)cc1 | 13 | -4 | -7 | 77* | 0
Cc1ccc(NC(=O)C2CCN(c3ncnc4c3nc3n4CCCCC3)CC2)cc1Cl | 0 | -6 | -14 | -6 | 0
CC(O)C(O)C(O)C(O)C1NCCS1 (stereo not given) | -2 | -5 | 79* | -10 | 0
Cc1ccc(C(=O)N2CCN(c3ccccc3F)CC2)cc1NC(=O)c1nsc2ccccc12 | / | 9 | / | / | 1
CCn1c(=O)cc(OCC(=O)N(C)c2cc(Cl)ccc2C)c2ccccc21 | / | 2 | / | / | -1
CCN(CC)c1ccc(NC(=O)Cn2cc3c(n2)CCCC3)c(C)c1 | / | -14 | / | / | /
Cc1oc(-c2cccs2)nc1CN1CCC(CO)(CCOc2ccccc2)CC1 | -4 | -8 | 54* | -29 | -1
Cn1c(=O)[nH]c(=O)c2c1ncn2CCN1CCOCC1 | -1 | 6 | 38* | -18 | 0
O=C(NCc1ccccc1)c1ccc(CSc2nc3cccnc3n2Cc2cccc(F)c2)cc1 | / | -3 | / | / | 0
O=C(c1cc(COc2c(F)cccc2F)on1)N1CCC(c2ccccc2Cl)C1 (stereo not given) | -2 | 32* | -1 | -14 | 0
CN(C)/C=C1\C(=O)Nc2ccccc21 | -4 | -11 | -4 | -20 | 0
O=C(CCCN1C(=O)c2cccnc2C1=O)Nc1ccccc1F | 2 | 10 | -4 | 1 | 3
Cc1ccc(NC(=O)NC(=O)N(C(C)C)S(=O)(=O)c2ccc(C)cc2)cc1 | 8 | -10 | 44* | -8 | 7
C/C(=N\NC(=O)c1ccccc1F)c1ccc2c(c1)Nc1ccccc1S2 | ? | -3 | -4 | 87* | 0
Cc1ccc(CN2CCN(CCC(C)C)C(CCO)C2)s1 (stereo not given) | -3 | -25 | 57* | -18 | 0
O=C(c1ccccc1)c1ccc(O)cc1O | -6 | -3 | -4 | -8 | 11
Cc1oc(-c2ccccc2F)nc1CN1CCC(C(=O)NCCc2ccccc2)CC1 | / | -6 | / | / | 2
O=C(NNC(=S)NC(=O)C12CC3CC(CC(C3)C1)C2)c1ccncc1 | -9 | -20 | 18 | -38 | 66*
Cc1ccc(N2CCN(CC(O)COc3ccc([N+](=O)[O-])cc3)CC2)cc1 (stereo not given) | 3 | -14 | 10 | -9 | 0
CCC1CCc2c(sc(NC(=O)C3c4ccccc4Oc4ccccc43)c2C(=O)OC)C1 (stereo not given) | / | -8 | / | / | 0
Cn1cc(C(=O)NCCc2ccc(Cl)cc2)c(=O)c2cc(S(=O)(=O)N3CCOCC3)ccc21 | / | -1 | / | / | 1
COc1cccc(NC(=O)CN(C)C(=O)CC(NC(=O)c2ccccc2Cl)c2ccccc2)c1 (stereo not given) | -1 | -22 | 32* | -5 | 0
Clc1ccc2nc(C3CCN(Cc4ccccc4)CC3)[nH]c2c1 | -1 | -18 | 53* | -18 | -1
SMILES | D2 ag-1 | D2 PAM-1 | D2 antag | D2 PAM-2 | D2 ag-2
O=C(Nc1cccc(C(F)(F)F)c1)c1cc2c(s1)-c1ccccc1OC2 | -2 | -16 | 40* | -13 | 0
O=C(c1ccc(F)cc1)N1CCCC(N2CCN(Cc3ccc4c(c3)OCO4)CC2)C1 (stereo not given) | -4 | -13 | -32 | -24 | 4
COc1cccc(-c2cn3c(n2)sc2cc(C(=O)NCc4ccccc4F)ccc23)c1 | / | 9 | / | / | 0
Cc1ccccc1-c1nnc(SCC(=O)Nc2cccnc2Cl)o1 | 0 | / | / | -6 | /
O=C(Nc1ccc(Cl)cc1)NC1CCCCC1Cc1ccco1 (stereo not given) | -5 | -8 | -13 | -5 | 3
Cc1cc(C)c2[nH]c(=O)c(C(c3nnnn3CC3CCCO3)N3CCC(C)CC3)cc2c1 (stereo not given) | -2 | 1 | 37* | -26 | 0
COc1ccc(NC(=O)C2CCN(C(=O)Nc3ccccc3)CC2)cc1S(=O)(=O)N(C)C | -2 | -30 | 77* | -39 | 1
COc1ccc(C(NC(=O)C2CCN(CCOc3ccc(F)cc3)CC2)c2cccs2)cc1 (stereo not given) | -4 | / | / | -17 | /
COc1ccc(OC)c(C2C3CN(C(C)C)CC=C3C(C#N)=C(N)C2(C#N)C#N)c1 (stereo not given) | -6 | -15 | -7 | -49 | 4
CCOC(=O)c1sc(NC(=O)Nc2ccc(Cl)cc2)cc1C | 4 | 3 | 38* | 2 | /
CCCn1nnnc1NCc1ccc(C(C)C)cc1 | -1 | 1 | 34* | -37 | -1
CCN(CC)CCCNC(=S)N1CCN(c2nc(-c3ccccc3)cs2)CC1 | 0 | -9 | 33* | -14 | 0
COc1ccc(F)cc1C(=O)C1CCCN(Cc2ccc(Oc3ncccn3)cc2)C1 (stereo not given) | -4 | -20 | 49* | -20 | 0
COc1ccccc1C(=O)N1CCC(N2CCN(c3ccccc3OC)CC2)CC1 | 0 | -28 | 38* | -21 | 9
COc1cccc(C(=O)N2CC(=O)Nc3ccc(C)cc3C2c2ccc(F)cc2)c1OC (stereo not given) | / | 5 | / | / | 3
COc1ccccc1NS(=O)(=O)c1cccc(C(=O)NCC(c2ccccc2OC)N2CCCC2)c1 (stereo not given) | -4 | -10 | 11 | -43 | 0
COc1ccc(NCc2nnc(SCC(=O)NCc3ccco3)n2-c2ccccc2OC)cc1 | -5 | 6 | 11 | -18 | -1
O=C(c1cc2ccccc2o1)N1CCN(Cc2ccc3c(c2)OCO3)CC1 | -1 | -19 | 78* | -33 | -1
Nc1nc2c(s1)CCCCCCCCCC2 | 0 | 6 | 6 | 1 | 0
O=C(CC1COc2ccccc2O1)NCCc1ccccc1 (stereo not given) | -1 | -1 | -2 | -2 | 1
CCOC(=O)c1c(C)oc2c1cc(NS(=O)(=O)c1ccc(C)cc1)c1ccccc12 | / | -11 | / | / | -1
Clc1cccc(N2CCN(CCNc3nc4ccccc4n4cnnc34)CC2)c1 | 3 | -21 | 42* | -16 | 4
Nc1ccccc1C(=O)NCc1ccc(F)cc1 | 2 | 3 | -7 | -2 | 0
O=C(COC(=O)c1cccs1)Nc1cccc(S(=O)(=O)N2CCOCC2)c1 | -2 | -3 | 36* | -7 | 1
O=C(c1cc([N+](=O)[O-])ccc1Cl)N1CCN(c2ccc([N+](=O)[O-])cc2)CC1 | 8 | 7 | 41* | 7 | 0
COc1ccccc1NC(=O)C1=C(C)Nc2nc(SCc3ccccc3)nn2C1c1cccc(O)c1 (stereo not given) | / | 1 | / | / | /
